# In paper PMC9911399, “Two distinct binding modes provide the RNA-binding protein RbFox with extraordinary sequence specificity”:
# Positions count from the first letter of the chain named. Whole data set: some 16,000 sequences, median “ka relative to ugcaugu” near 0.0091, cut for the highest 2% near 0.032. Only a selection was taken, and the highest values are over-represented in it overall.
# T1: RBFOX1 RRM (Homo sapiens, UniProt Q9NWB1 109-208)
# T1 sequence: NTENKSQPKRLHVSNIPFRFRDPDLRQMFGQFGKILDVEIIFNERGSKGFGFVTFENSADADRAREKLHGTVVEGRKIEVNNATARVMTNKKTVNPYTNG
# B1: UAGUCCU (DNA:RNA)
# RNA: GGGAGACCGGAAUUCAGAUUGUCCUAGUCCUUUAAAUCCCGUCGUAGCCACCA
# DNA 1: CAATCTGAATTCCGGTCTCCC
# DNA 2: TGGTGGCTACGACGGGATT
# B2: GUACGUA (DNA:RNA)
# RNA: GGGAGACCGGAAUUCAGAUUGUCCGUACGUAUUAAAUCCCGUCGUAGCCACCA
# DNA 1: CAATCTGAATTCCGGTCTCCC
# DNA 2: TGGTGGCTACGACGGGATT
# B3: CUUUCCU (DNA:RNA)
# RNA: B1 RNA with U25C, A26U, G27U
# DNA 1: CAATCTGAATTCCGGTCTCCC
# DNA 2: TGGTGGCTACGACGGGATT
# B4: GUCUCGA (DNA:RNA)
# RNA: B2 RNA with A27C, C28U, G29C, U30G
# DNA 1: CAATCTGAATTCCGGTCTCCC
# DNA 2: TGGTGGCTACGACGGGATT
# B5: CGGCUCG (DNA:RNA)
# RNA: B1 RNA with U25C, A26G, U28C, C29U, U31G
# DNA 1: CAATCTGAATTCCGGTCTCCC
# DNA 2: TGGTGGCTACGACGGGATT
# B6: GGCUCGA (DNA:RNA)
# RNA: B2 RNA with U26G, A27C, C28U, G29C, U30G
# DNA 1: CAATCTGAATTCCGGTCTCCC
# DNA 2: TGGTGGCTACGACGGGATT
# B7: UGCUCGG (DNA:RNA)
# RNA: B1 RNA with A26G, G27C, C30G, U31G
# DNA 1: CAATCTGAATTCCGGTCTCCC
# DNA 2: TGGTGGCTACGACGGGATT
# B8: UCGUCGA (DNA:RNA)
# RNA: B1 RNA with A26C, C30G, U31A
# DNA 1: CAATCTGAATTCCGGTCTCCC
# DNA 2: TGGTGGCTACGACGGGATT
# B9: UGCUCGA (DNA:RNA)
# RNA: B1 RNA with A26G, G27C, C30G, U31A
# DNA 1: CAATCTGAATTCCGGTCTCCC
# DNA 2: TGGTGGCTACGACGGGATT
# B10: UCCUCGA (DNA:RNA)
# RNA: B1 RNA with A26C, G27C, C30G, U31A
# DNA 1: CAATCTGAATTCCGGTCTCCC
# DNA 2: TGGTGGCTACGACGGGATT
# B11: UCGUCGG (DNA:RNA)
# RNA: B1 RNA with A26C, C30G, U31G
# DNA 1: CAATCTGAATTCCGGTCTCCC
# DNA 2: TGGTGGCTACGACGGGATT
# B12: CGCUCGG (DNA:RNA)
# RNA: B1 RNA with U25C, A26G, G27C, C30G, U31G
# DNA 1: CAATCTGAATTCCGGTCTCCC
# DNA 2: TGGTGGCTACGACGGGATT
# B13: ACAGCUC (DNA:RNA)
# RNA: B2 RNA with G25A, U26C, C28G, G29C, A31C
# DNA 1: CAATCTGAATTCCGGTCTCCC
# DNA 2: TGGTGGCTACGACGGGATT
# B14: CUAUCUG (DNA:RNA)
# RNA: B2 RNA with G25C, C28U, G29C, A31G
# DNA 1: CAATCTGAATTCCGGTCTCCC
# DNA 2: TGGTGGCTACGACGGGATT
# B15: UAAGCGA (DNA:RNA)
# RNA: B1 RNA with G27A, U28G, C30G, U31A
# DNA 1: CAATCTGAATTCCGGTCTCCC
# DNA 2: TGGTGGCTACGACGGGATT
# B16: GGUCAGA (DNA:RNA)
# RNA: B2 RNA with U26G, A27U, G29A, U30G
# DNA 1: CAATCTGAATTCCGGTCTCCC
# DNA 2: TGGTGGCTACGACGGGATT
# B17: CAUUUGG (DNA:RNA)
# RNA: B1 RNA with U25C, G27U, C29U, C30G, U31G
# DNA 1: CAATCTGAATTCCGGTCTCCC
# DNA 2: TGGTGGCTACGACGGGATT
# B18: GACUAUC (DNA:RNA)
# RNA: B2 RNA with U26A, A27C, C28U, G29A, A31C
# DNA 1: CAATCTGAATTCCGGTCTCCC
# DNA 2: TGGTGGCTACGACGGGATT
# B19: AAAGUAC (DNA:RNA)
# RNA: B2 RNA with G25A, U26A, C28G, G29U, U30A, A31C
# DNA 1: CAATCTGAATTCCGGTCTCCC
# DNA 2: TGGTGGCTACGACGGGATT
# B20: AAAACUA (DNA:RNA)
# RNA: B2 RNA with G25A, U26A, C28A, G29C
# DNA 1: CAATCTGAATTCCGGTCTCCC
# DNA 2: TGGTGGCTACGACGGGATT
# B21: GAUCUCU (DNA:RNA)
# RNA: B1 RNA with U25G, G27U, U28C, C29U
# DNA 1: CAATCTGAATTCCGGTCTCCC
# DNA 2: TGGTGGCTACGACGGGATT
# B22: UUAAGUU (DNA:RNA)
# RNA: B2 RNA with G25U, C28A, A31U
# DNA 1: CAATCTGAATTCCGGTCTCCC
# DNA 2: TGGTGGCTACGACGGGATT
# B23: UGCGUCC (DNA:RNA)
# RNA: B1 RNA with A26G, G27C, U28G, C29U, U31C
# DNA 1: CAATCTGAATTCCGGTCTCCC
# DNA 2: TGGTGGCTACGACGGGATT
# B24: UCCUGCG (DNA:RNA)
# RNA: B1 RNA with A26C, G27C, C29G, U31G
# DNA 1: CAATCTGAATTCCGGTCTCCC
# DNA 2: TGGTGGCTACGACGGGATT
# B25: UGCUGCG (DNA:RNA)
# RNA: B1 RNA with A26G, G27C, C29G, U31G
# DNA 1: CAATCTGAATTCCGGTCTCCC
# DNA 2: TGGTGGCTACGACGGGATT
# B26: UGCGUGU (DNA:RNA)
# RNA: B1 RNA with A26G, G27C, U28G, C29U, C30G
# DNA 1: CAATCTGAATTCCGGTCTCCC
# DNA 2: TGGTGGCTACGACGGGATT
# B27: CGCGUGC (DNA:RNA)
# RNA: GGGAGACCGGAAUUCAGAUUGUCCCGCGUGCUUAAAUCCCGUCGUAGCCACCA
# DNA 1: CAATCTGAATTCCGGTCTCCC
# DNA 2: TGGTGGCTACGACGGGATT
# B28: UGCGCGU (DNA:RNA)
# RNA: B27 RNA with C25U, U29C, C31U
# DNA 1: CAATCTGAATTCCGGTCTCCC
# DNA 2: TGGTGGCTACGACGGGATT
# B29: UGCGUCG (DNA:RNA)
# RNA: B27 RNA with C25U, G30C, C31G
# DNA 1: CAATCTGAATTCCGGTCTCCC
# DNA 2: TGGTGGCTACGACGGGATT
# B30: UGUGUCC (DNA:RNA)
# RNA: B27 RNA with C25U, C27U, G30C
# DNA 1: CAATCTGAATTCCGGTCTCCC
# DNA 2: TGGTGGCTACGACGGGATT
# B31: UGCGUUU (DNA:RNA)
# RNA: B27 RNA with C25U, G30U, C31U
# DNA 1: CAATCTGAATTCCGGTCTCCC
# DNA 2: TGGTGGCTACGACGGGATT
# B32: UGCGUGC (DNA:RNA)
# RNA: B27 RNA with C25U
# DNA 1: CAATCTGAATTCCGGTCTCCC
# DNA 2: TGGTGGCTACGACGGGATT
# B33: CUGCGUG (DNA:RNA)
# RNA: B2 RNA with G25C, A27G, A31G
# DNA 1: CAATCTGAATTCCGGTCTCCC
# DNA 2: TGGTGGCTACGACGGGATT
# B34: UUCGUGC (DNA:RNA)
# RNA: B27 RNA with C25U, G26U
# DNA 1: CAATCTGAATTCCGGTCTCCC
# DNA 2: TGGTGGCTACGACGGGATT
# Target: T1, RBFOX1 RRM
# Assay: EMSA; HiTS-Eq, 1 nM pool, 10 min; buffer printed only for the single-RNA assays: 10 mM Tris pH 7.5, 150 mM NaCl, 3.4 mM EDTA, 0.001% NP-40, 30 C
# Details: tags: His6 N-terminal (pET28a); label: 5' 32P
# Procedure, shortened: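 Purified wild-type or mutant RbFox RRM at increasing concentrations was equilibrated with 1 nM of 5′-radiolabelled RNA carrying 7 randomized nucleotides for 10 min in 50 µL. Unbound RNA was separated by 8% native PAGE and sequenced. Relative association constants came from read-count changes of each RNA species compared with the control reaction, normalised to the cognate motif.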
row,Binder,binding signal
1,B1,0.00776 KA relative to UGCAUGU
2,B2,0.0085 KA relative to UGCAUGU
3,B3,0.0054 KA relative to UGCAUGU
4,B4,0.0166 KA relative to UGCAUGU
5,B5,0.0112 KA relative to UGCAUGU
6,B6,0.033 KA relative to UGCAUGU
7,B7,0.0361 KA relative to UGCAUGU
8,B8,0.014 KA relative to UGCAUGU
9,B9,0.0363 KA relative to UGCAUGU
10,B10,0.00976 KA relative to UGCAUGU
11,B11,0.0171 KA relative to UGCAUGU
12,B12,0.0166 KA relative to UGCAUGU
13,B13,0.00303 KA relative to UGCAUGU
14,B14,0.00983 KA relative to UGCAUGU
15,B15,0.0108 KA relative to UGCAUGU
16,B16,0.00171 KA relative to UGCAUGU
17,B17,0.014 KA relative to UGCAUGU

row,Binder,binding signal
1,B18,0.00429 KA relative to UGCAUGU
2,B19,0.00371 KA relative to UGCAUGU
3,B20,0.00178 KA relative to UGCAUGU
4,B21,0.0194 KA relative to UGCAUGU
5,B22,0.0109 KA relative to UGCAUGU
6,B23,0.0132 KA relative to UGCAUGU
7,B24,0.0166 KA relative to UGCAUGU
8,B25,0.0333 KA relative to UGCAUGU
9,B26,0.0418 KA relative to UGCAUGU
10,B27,0.0241 KA relative to UGCAUGU
11,B28,0.0288 KA relative to UGCAUGU
12,B29,0.0236 KA relative to UGCAUGU
13,B30,0.0226 KA relative to UGCAUGU
14,B31,0.0236 KA relative to UGCAUGU
15,B32,0.0465 KA relative to UGCAUGU
16,B33,0.035 KA relative to UGCAUGU
17,B34,0.0243 KA relative to UGCAUGU
